# Marburg entry = Marburg virus entry inhibition; Marburg virus pseudotype entry/binding inhibition, cell-based; Potency, µM (top dose mostly 49.2 µM), usual class: inhibitors; hit rate 6.5% among 18,000
# LASV entry inh = blocks Lassa virus binding or cell entry; Lassa virus pseudotyped entry inhibition, cell-based qHTS; Potency, µM (highest dose often 49.2 µM), most hits filed as inhibitors; hit rate 4.1% among 18,000; AID 720533
# A number is an active result; . = inactive; ? = inconclusive; / = no result given; ! = a repeat was not active; [ ] = dose if it differs, or a comment. Shown are actives, neighbours in structure and some others; about 8.6% of the full set was active somewhere. The call rests on the fitted dose curve; tested in HEK293 cells.
SMILES,Marburg entry,LASV entry inh
COCCN1C(=O)NC(c2cccc(C(F)(F)F)c2)C(C(=O)OC)=C1C (centres undefined),.[8.59 µM],.[8.59 µM]
C=CCOC(=O)N[C@@H](c1cccc(OC)c1)[C@@H](C)C=CCC(=O)O,.[8.59 µM],.[8.59 µM]
Cc1cc(OCc2cn(CC(=O)c3ccc(O)cc3)nn2)cc(C)c1C,.,?
Nc1nc(=S)c2[nH]cnc2[nH]1,3.2µM,2.8µM
CCN1C(=NCCc2c[nH]c3ccccc23)NC(c2ccccc2)C(C(=O)OC)=C1C (centres undefined),?,.[8.59 µM]
Cc1ccc(C(=O)N(Cc2cc3cccc(C)c3nc2N(C)C)CC2CCCO2)cc1 (centres undefined),.,.
COC(=O)[C@H](C)N1CC=CCOc2c(Cl)cc(Cl)cc2[S+]1(=O)[O-],.,.
COC(=O)[C@@H]1CC[C@H](C)[C@@H](c2ccc(C)cc2)N1C(=O)c1ccc(C=NOC[C@@H](O)[C@H]2O[C@@H]3OC(C)(C)O[C@H]3[C@@H]2O)cc1,.[8.59 µM],/
CCC(Sc1ccccc1)C(=O)OC1CC2CCC(C1)N2C (centres undefined),8.9µM,.
COc1cccc2c1C(=O)c1c(O)c3c(c(O)c1C2=O)C[C@@](O)(C(=O)CO)C[C@@H]3O[C@H]1C[C@H](N)[C@H](O)[C@H](C)O1,0.28µM!,20µM!
CC(C)[C@@H](OCc1ccccc1)[C@H](C)C=NOC[C@@H](O)[C@H]1O[C@@H]2OC(C)(C)O[C@H]2[C@@H]1O,.[8.59 µM],.[8.59 µM]
CN(C)CCCn1c(-c2nonc2N)nc2cnccc21,?,.
CN1[C@@H]2CC[C@H]1CC(OC(=O)C(O)c1ccccc1)C2 (some centres undefined),.,.
COc1ccc(COC(=O)NN=C2C[C@@H](O)[C@@H](O)[C@@H]3[C@H]4C(=O)N([C@@H](C)c5ccccc5)C(=O)[C@@H]4CC[C@H]23)cc1,.[8.59 µM],/
CCCCCCN1C[C@H](n2cc(C3CC3)nn2)[C@@H](O)C[C@H]1c1ccc(OC)cc1,.,/
Cc1cc(C)c2c(c1)CO[C@H]([C@H](O)CO)[C@H]2C=Cc1ccccc1,?,.[8.59 µM]
COc1ccc2c(c1)[C@@]13CCCCC1[C@@H](C2)N(C)CC3 (some centres undefined),8.9µM,?
COc1cc2c(cc1OC)C(=O)C(CC1CCN(Cc3ccccc3)CC1)C2 (centres undefined),?,.
CNCC(=O)c1ccc(O)c(O)c1,16µM,.
COc1ccc(-c2ccccc2[C@H]2[C@@H]3C=CC[C@@H](C)[C@@H]3C(=O)N2Cc2ccccc2)cc1,14µM,?
Oc1cc2c(cc1O)C1c3ccc(O)c(O)c3OCC1(O)C2 (centres undefined),4µM,?
CNCCCC1c2ccccc2C=Cc2ccccc21,7.08µM,?
O=C(OC1Cc2c(O)cc(O)cc2OC1c1cc(O)c(O)c(O)c1)c1cc(O)c(O)c(O)c1 (centres undefined),8.9µM,.
C[C@H]1N[S+](=O)([O-])c2cccc(Cl)c2O[C@H]1c1ccccc1,.,.
C=C(C)CCCN1C=C(C(C)=O)C(c2ccccc2)NC1=O (centres undefined),.[8.59 µM],.[8.59 µM]
SMILES,Marburg entry,LASV entry inh
Cc1ccccc1C(=O)N1CCc2c(cnc(C)c2CNC(=O)c2ccc3c(c2)OCO3)C1,.,.
COc1cc2c(Nc3ccc(NC(=O)c4ccccc4)cc3)ncnc2cc1OCCCN1CCOCC1,?,.
CC(C)CON=C1C[C@@H](O)[C@@H](O)[C@@H]2[C@H]3C(=O)N(C[C@@H]4CCCO4)C(=O)[C@@H]3CC[C@@H]12,.[8.59 µM],.[8.59 µM]
O=C(NN=C1C[C@@H](O)[C@H](O)[C@H]2[C@@H]3C(=O)N(C[C@@H]4CCCO4)C(=O)[C@@H]3CC[C@H]12)OCc1ccccc1,.[8.59 µM],/
O=C(OC1Cc2c(O)cc(O)cc2OC1c1cc(O)c(O)c(O)c1-c1c(C2Oc3cc(O)cc(O)c3CC2OC(=O)c2cc(O)c(O)c(O)c2)cc(O)c(O)c1O)c1cc(O)c(O)c(O)c1 (centres undefined),11µM,.
Cc1cc2c(c(=O)o1)[C@H]1O[C@](c3ccsc3)(Cc3c1ccc1ccccc31)O2,?,.[8.59 µM]
COc1cc(C(CC2=C(c3ccccc3)Cc3ccccc32)NC(=O)C(F)(F)F)cc(OC)c1OC (centres undefined),.[8.59 µM],.[8.59 µM]
COC(=O)c1ccc(CN2C(=O)[C@@]3(CC(C)=CC[C@@H](COc4ccccc4)O3)c3ccccc32)cc1,.[8.59 µM],.[8.59 µM]
C[C@H]1[C@H](N=[N+]=[N-])[C@H](O)CCO[C@@H]1c1ccccc1,.[8.59 µM],.[8.59 µM]
NC(Cc1ccccc1)C(=O)O (centres undefined),.,.
Oc1ccc2c(c1)[C@@]13CCCCC1[C@@H](C2)N(CC1CCC1)CC3 (some centres undefined),10µM,?
COc1cc(C(=S)N2CCOCC2)cc(OC)c1OC,.,.
CN1CC(O)C2=CC(=O)C(=O)C=C21 (centres undefined),8.9µM,.
COC(=O)[C@@H]1[C@@H](c2cccc(C(F)(F)F)c2)NC(=O)N(Cc2ccccc2)[C@@H]1C,.[8.59 µM],.[8.59 µM]
Cn1cnc2c(NCc3ccccc3)nc(NCCO)nc21,.,.
Cc1cc(=O)oc2cc(NC(=O)[C@H](CCCCN)NC(=O)[C@H](CC3CCCCC3)NC(=O)OCC3c4ccccc4-c4ccccc43)ccc12,10µM,?
C[C@H]1CCCC=CC2C[C@H](O)C[C@@H]2[C@H](O)C=CC(=O)O1 (some centres undefined),35µM,?
NCCc1cnc[nH]1,.,.
Cc1ncc2c(c1CNC(=O)c1ccc3c(c1)OCO3)CCN(C(=O)c1cn3ccccc3n1)C2,.,?
CC[C@H](c1ccc(O)cc1)[C@@H](CC)c1ccc(O)cc1,.,?
O=C(O)c1cc(N(Cc2ccccc2O)Cc2cc(O)ccc2O)ccc1O,20µM!,?
O=C(C=Cc1ccccc1)Nc1cccc(C(=O)NCCCCc2ccccc2)c1,?,.
CN1CCN(c2nc3cc(C(F)(F)F)ccc3n3cccc23)CC1,28.2µM!,.
COc1ccc([C@]23Cc4c(ccc5ccccc45)[C@H](O2)c2c(cc(-c4ccccc4)oc2=O)O3)cc1,.[8.59 µM],.[8.59 µM]
COCOCCn1cc(CN2CCS(=O)(=O)N(Cc3ccc(-c4ccc(F)cc4)cc3)C(C)C2=O)nn1 (centres undefined),.,.
O=C(O)CCC(=O)c1ccc(-c2ccccc2)cc1,0.1µM!,.

# Screens as filed in PubChem BioAssay.
